In PubChem BioAssay (NCATS):
Inconclusive results are not listed. Activity calls are given as the source filed them. Unless noted, calls follow the shape of the dose curve; as a rule, active = well fitted curve in the direction sought with a large enough effect; inconclusive = small, poorly fitted or top-dose-only effect, or another doubt; inactive = no such curve, though single readings can be large; an effect the other way counts as inactive or inconclusive.

Experiments:
[1] = Primary qHTS to identify inhibitors of SARS-CoV-2 cell entry (AID 1645846; calls by dose curve; also: nearly all actives have a fitted effect of over 45% in size; also: potency is read from the fitted curve at half-maximal effect); settings: activity change, negative = inhibition: at 57.1 µM (top of the series) unless noted
Method in brief: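 HEK293 cells stably expressing human ACE2, pre-treated 1 h with compound, then infected with MLV particles pseudotyped with Wuhan-Hu-1 spike (C-terminal 19-aa truncation). Luciferase luminescence after 48 h at 37 °C, normalised to spike PP and bald PP.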

[2] = VSVG counterscreen qHTS to identify inhibitors of SARS-CoV-2 cell entry (AID 1645847; calls by dose curve; also: potency is read from the fitted curve at half-maximal effect; nearly all actives have a fitted effect of over 65% in size)
Method in brief: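 HEK293-ACE2 cells (Expi293F, human ACE2) pretreated 1 h with compound, then infected with MLV-based VSV-G pseudotyped particles for 48 h at 37 C; luciferase luminescence normalized to VSV-G PP and bald PP wells.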

[3] = molecular target: Rap guanine nucleotide exchange factor 3 (Homo sapiens) (UniProt O95398); assay: Confirmatory qHTS for antagonist of cAMP-regulated guanine nucleotide exchange factor 3 (EPAC1) (AID 1645880);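 also: plate controls were DMSO only for no effect and full effect of the ATA control for full effect; nearly all actives have a fitted effect of over 55% in size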
Chain of Rap guanine nucleotide exchange factor 3 (Homo sapiens) (O95398 whole entry, looked up): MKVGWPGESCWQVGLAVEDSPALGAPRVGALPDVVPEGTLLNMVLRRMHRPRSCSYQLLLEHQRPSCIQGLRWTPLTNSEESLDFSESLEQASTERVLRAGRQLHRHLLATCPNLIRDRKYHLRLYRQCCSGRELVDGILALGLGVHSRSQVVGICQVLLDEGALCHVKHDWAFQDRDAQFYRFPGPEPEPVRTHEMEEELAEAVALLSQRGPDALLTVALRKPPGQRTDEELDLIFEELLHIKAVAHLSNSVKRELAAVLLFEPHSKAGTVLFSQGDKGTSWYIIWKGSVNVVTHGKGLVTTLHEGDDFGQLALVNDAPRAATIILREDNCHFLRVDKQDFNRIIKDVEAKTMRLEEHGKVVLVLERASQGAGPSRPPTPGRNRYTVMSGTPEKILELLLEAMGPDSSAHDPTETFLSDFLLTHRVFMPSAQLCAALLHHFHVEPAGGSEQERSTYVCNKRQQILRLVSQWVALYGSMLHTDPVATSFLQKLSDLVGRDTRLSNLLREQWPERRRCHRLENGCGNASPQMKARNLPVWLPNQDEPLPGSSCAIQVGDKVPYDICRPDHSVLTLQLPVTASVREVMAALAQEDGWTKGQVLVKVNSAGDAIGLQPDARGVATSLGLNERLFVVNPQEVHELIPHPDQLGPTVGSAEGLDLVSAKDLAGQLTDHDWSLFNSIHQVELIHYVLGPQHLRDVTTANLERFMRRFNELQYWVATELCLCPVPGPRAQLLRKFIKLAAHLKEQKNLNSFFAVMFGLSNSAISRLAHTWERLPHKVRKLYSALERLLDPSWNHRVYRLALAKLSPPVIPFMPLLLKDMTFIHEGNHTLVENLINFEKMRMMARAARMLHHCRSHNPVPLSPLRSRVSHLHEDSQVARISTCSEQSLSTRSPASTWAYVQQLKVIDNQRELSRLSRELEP
Method in brief: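 Nucleotide exchange uses 100 nM EPAC1, 250 nM RAP1B-BODIPY-GDP and 50 uM GDP, with compounds in a concentration-titration series. After 5 min at room temperature, fluorescence (480 nm ex/540 nm em) is read every 5 min for 30 min. Data are normalized to control ATA and DMSO.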

[4] = molecular target: Rap guanine nucleotide exchange factor 3 (Homo sapiens) (UniProt O95398); assay: Confirmatory qHTS for agonist of cAMP-regulated guanine nucleotide exchange factor 3 (EPAC1) (AID 1645881);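 also: EPAC1 catalysed release of BODIPY-GDP from Rap1B seen as fluorescence loss; 100% = effect of cAMP agonist control; nearly all actives have a fitted effect of over 75% in size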
[5] = molecular target: Rap guanine nucleotide exchange factor 4 (Homo sapiens) (UniProt Q8WZA2); assay: Confirmatory qHTS for antagonist of cAMP-regulated guanine nucleotide exchange factor 4 (EPAC2) (AID 1645885); also: % is scaled to controls: 0 for no effect and ±100 for the full control effect; nearly all actives have a fitted effect of over 25% in size
Chain of Rap guanine nucleotide exchange factor 4 (Homo sapiens) (Q8WZA2 whole entry, looked up, the tested form may be a part): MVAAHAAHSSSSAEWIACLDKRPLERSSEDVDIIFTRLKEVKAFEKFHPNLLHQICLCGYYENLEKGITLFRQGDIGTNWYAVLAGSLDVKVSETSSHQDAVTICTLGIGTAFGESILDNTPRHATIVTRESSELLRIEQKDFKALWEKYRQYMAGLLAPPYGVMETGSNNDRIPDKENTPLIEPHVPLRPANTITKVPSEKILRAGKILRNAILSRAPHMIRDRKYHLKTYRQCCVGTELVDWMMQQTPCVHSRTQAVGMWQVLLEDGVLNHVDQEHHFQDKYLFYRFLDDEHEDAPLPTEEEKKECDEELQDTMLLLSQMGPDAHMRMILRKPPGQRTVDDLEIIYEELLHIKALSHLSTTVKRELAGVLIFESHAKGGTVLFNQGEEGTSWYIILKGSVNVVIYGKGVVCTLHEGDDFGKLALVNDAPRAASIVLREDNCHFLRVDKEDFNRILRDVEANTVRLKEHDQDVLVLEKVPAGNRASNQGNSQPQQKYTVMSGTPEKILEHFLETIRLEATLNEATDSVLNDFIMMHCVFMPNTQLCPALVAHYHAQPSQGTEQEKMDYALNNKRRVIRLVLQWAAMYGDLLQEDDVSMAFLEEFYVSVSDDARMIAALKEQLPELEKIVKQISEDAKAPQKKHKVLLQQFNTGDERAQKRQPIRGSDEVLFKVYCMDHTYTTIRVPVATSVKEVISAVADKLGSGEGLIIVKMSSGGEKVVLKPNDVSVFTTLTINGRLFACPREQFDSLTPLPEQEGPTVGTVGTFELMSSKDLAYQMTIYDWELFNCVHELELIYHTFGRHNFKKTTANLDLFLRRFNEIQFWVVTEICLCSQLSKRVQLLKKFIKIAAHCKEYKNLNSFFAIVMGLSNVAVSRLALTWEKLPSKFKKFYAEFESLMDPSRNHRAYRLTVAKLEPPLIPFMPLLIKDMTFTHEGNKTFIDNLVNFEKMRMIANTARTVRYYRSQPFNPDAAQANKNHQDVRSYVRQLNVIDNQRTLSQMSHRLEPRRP

[6] = Primary qHTS for inhibitors of nuclear receptor binding SET domain protein 2 (NSD2) in an RCH-ACV wild type WT cells (2C) (AID 1645877); also: potency is read from the fitted curve at half-maximal effect; nearly all actives have a fitted effect of over 70% in size
Papain (Carica papaya) = Papain (Carica papaya) (UniProt P00784); assay: Primary qHTS assay for inhibitors of the protease papain (AID 1645873);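 also: papain turnover of Z-FR-AMC read as the AMC fluorescence gain over 10 min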; also: potency is read from the fitted curve at half-maximal effect; as to activity change, negative = inhibition: % is scaled to controls: 0 for no effect and ±100 for the full control effect
Chain of Papain (Carica papaya) (P00784 whole entry, looked up): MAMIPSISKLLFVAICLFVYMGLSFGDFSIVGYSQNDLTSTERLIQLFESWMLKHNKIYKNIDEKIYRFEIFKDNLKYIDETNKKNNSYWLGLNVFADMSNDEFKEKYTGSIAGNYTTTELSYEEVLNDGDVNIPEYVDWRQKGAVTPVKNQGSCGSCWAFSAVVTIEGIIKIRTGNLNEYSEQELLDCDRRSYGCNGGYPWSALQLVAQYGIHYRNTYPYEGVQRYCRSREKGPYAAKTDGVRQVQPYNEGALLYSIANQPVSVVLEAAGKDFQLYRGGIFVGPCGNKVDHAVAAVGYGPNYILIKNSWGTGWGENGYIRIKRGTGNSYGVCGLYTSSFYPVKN

[7] = molecular target: Catechol O-methyltransferase (Homo sapiens) (UniProt P21964); assay: Confirmatory Screen for Target Class Profiling of Small Molecule Inhibitors of Methyltransferases (AID 1745852; calls by dose curve; as to activity change, negative = inhibition: % is scaled to controls: 0 for no effect and ±100 for the full control effect); settings: MTase-Glo luminescence, SAH detection, recombinant enzyme; measured here: COMT max response; stronger effect = lower value
Chain of Catechol O-methyltransferase (Homo sapiens) (P21964 whole entry, looked up): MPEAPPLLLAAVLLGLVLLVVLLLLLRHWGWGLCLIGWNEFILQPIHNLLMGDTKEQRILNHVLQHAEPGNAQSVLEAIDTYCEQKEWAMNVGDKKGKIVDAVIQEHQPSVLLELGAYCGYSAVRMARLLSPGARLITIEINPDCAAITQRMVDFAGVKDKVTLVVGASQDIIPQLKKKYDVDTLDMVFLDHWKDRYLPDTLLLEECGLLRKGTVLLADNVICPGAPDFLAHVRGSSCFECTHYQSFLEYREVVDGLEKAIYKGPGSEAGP

[8] = molecular target: Guanidinoacetate N-methyltransferase (Homo sapiens) (UniProt Q14353); assay: as above; settings: MTase-Glo luminescence, SAH detection, recombinant enzyme; activity change, negative = inhibition: at 57.3 µM (top of the series)
[9] = molecular target: Rap guanine nucleotide exchange factor 4 (Homo sapiens) (UniProt Q8WZA2); assay: Confirmatory qHTS for agonist of cAMP-regulated guanine nucleotide exchange factor 4 (EPAC2) (AID 1645884);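 also: nucleotide exchange releases bodipy-GDP from Rap1 and this lowers its fluorescence; % is scaled to controls: 0 for no effect and ±100 for the full control effect; nearly all actives have a fitted effect of over 65% in size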
[10] = molecular target: Rap guanine nucleotide exchange factor 3 (Homo sapiens) (UniProt O95398); assay: Counterscreen qHTS for antagonist of cAMP-regulated guanine nucleotide exchange factor 3 (EPAC1) (AID 1645888);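 also: fluorescence loss as bound BODIPY-GDP is released from Rap1B; % of control where 0% means no effect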
Method in brief: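 Rap1B–BODIPY-GDP (250 nM) with 50 uM GDP; compounds pin-transferred to 9.74 nM–152 uM final (activator) or from 7.32 nM upwards (inhibitor). Fluorescence Ex/Em 480/540 nm read at 5 and 30 min, then after adding cAMP or buffer, at room temperature.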

SMILES: Cc1cc(Nc2nc(N[C@@H](C)c3ncc(F)cn3)ncc2Cl)n[nH]1
- activity change, negative = inhibition [1]: -52.3%
- Potency [2]: 6.81 µM (active)

SMILES: O=C(Nc1cccc(Cl)c1)Nc1ncc(CCNc2ncnc3ccsc23)s1
- Potency [1]: 3.16 µM (active)

SMILES: Cc1nc(-c2ccc(-c3ccc(C(=O)N4CCc5cc6c(cc54)C4(CCN(C)CC4)CO6)cc3)c(C)c2)no1
- outcome [3]: inactive
- outcome [4]: inactive
- Potency [5]: inactive

SMILES: CN1CCN(c2ccc([N+](=O)[O-])c3no[n+]([O-])c23)CC1
- activity change, negative = inhibition [1]: -23.8%
- Potency [6]: 20.9 µM (active)

SMILES: c1ccc(C2(c3ccccc3)CC2C2=NCCN2)cc1 (stereo not drawn)
- activity change, negative = inhibition [1]: -20.9%
- Potency (Papain (Carica papaya)): inactive

SMILES: CNCCc1c[nH]c2ccc(O)cc12
- Potency (Papain (Carica papaya)): inactive
- activity [7]: 2.02%
- activity change, negative = inhibition [8]: 1.54%

SMILES: CCCN(CCC)C1CCc2ccc(O)cc2C1 (stereo not drawn)
- Potency (Papain (Carica papaya)): inactive

SMILES: CN1CC[C@@H](c2c(O)cc(O)c3c(=O)cc(-c4ccccc4Cl)oc23)[C@@H](O)C1
- Potency [2]: 1.36 µM (active)

SMILES: CN(c1ncccc1CNc1nc(Nc2ccc3c(c2)CC(=O)N3)ncc1C(F)(F)F)S(C)(=O)=O
- Potency [1]: 3.16 µM (active)
- Potency [2]: 2.15 µM (active)

SMILES: c1ccc(CCCN2CCN(CCOC(c3ccccc3)c3ccccc3)CC2)cc1
- Potency (Papain (Carica papaya)): inactive
- outcome [4]: inactive
- outcome [9]: inactive
- Potency [5]: inactive
- outcome [10]: inactive

SMILES: CNC(=O)c1cc(Oc2ccc(NC(=O)Nc3ccc(Cl)c(C(F)(F)F)c3)c(F)c2)ccn1
- Potency [2]: 10.8 µM (active)

SMILES: Cc1cc(Nc2cc(N3CCN(C)CC3)nc(Sc3ccc(NC(=O)C4CC4)cc3)n2)n[nH]1
- Potency [2]: 0.215 µM (active)

SMILES: Cc1n[nH]c(C)c1Cc1sc2c(c1C(=O)N1C[C@H](O)CO1)c(=O)n(C)c(=O)n2CC(C)C
- activity change, negative = inhibition [1]: -55.4%
- Potency [2]: 1.24 µM (active)

SMILES: CS(=N)(=O)CC[C@H](N)C(=O)O (stereo partly drawn)
- Potency (Papain (Carica papaya)): inactive

SMILES: NC(=NCCC[C@H](N)C(=O)O)N[N+](=O)[O-]
- Potency (Papain (Carica papaya)): inactive

SMILES: O=c1[nH]c(-c2ccc(C(F)(F)F)cc2)nc2c1CSCC2
- Potency [2]: 1.92 µM (active)

SMILES: O=C(O)c1ccc2c(c1)nc(Nc1cccc(Cl)c1)c1ccncc12
- Potency [2]: 2.15 µM (active)

SMILES: CC(C)[C@H](C(=O)Nc1ccc(C(=O)NO)cc1)c1ccccc1
- Potency [2]: 30.4 µM (active)

SMILES: C=CCN1CC[C@]23CCCCC2[C@H]1Cc1ccc(O)cc13 (stereo partly drawn)
- Potency (Papain (Carica papaya)): inactive

SMILES: Cn1cnc(CCN)c1
- Potency (Papain (Carica papaya)): inactive
- activity [7]: 2.37%
- activity change, negative = inhibition [8]: 1.75%

SMILES: CN1C2CCC1CC(OC(=O)c1cc(Cl)cc(Cl)c1)C2 (stereo not drawn)
- Potency (Papain (Carica papaya)): inactive

SMILES: Cc1nccc2c1[nH]c1ccccc12
- Potency (Papain (Carica papaya)): 28.2 µM (active)

SMILES: NC1CCc2cc(O)c(O)cc2C1 (stereo not drawn)
- Potency (Papain (Carica papaya)): inactive
- activity [7]: 149%
- activity change, negative = inhibition [8]: 0.293%

SMILES: CC(=O)Nc1ccc([C@H](C)C(=O)Nc2ncc(C(C)C)s2)cc1
- Potency [1]: 3.55 µM (active)
- Potency [2]: 13.6 µM (active)

SMILES: c1ccc2[nH]ccc2c1
- Potency [1]: inactive

SMILES: O=C(O)CC[N+](=O)[O-]
- Potency (Papain (Carica papaya)): inactive

SMILES: c1ccc2sc(C3(N4CCCCC4)CCCCC3)cc2c1
- Potency (Papain (Carica papaya)): inactive

SMILES: C[N+]1(C)C2CCC1CC(OC(=O)C(CO)c1ccccc1)C2 (stereo not drawn)
- Potency (Papain (Carica papaya)): inactive

SMILES: Cc1ccc(C(N)=O)cc1Nc1nccc(-c2cn(C(C)C)c3cnccc23)n1
- Potency [1]: 8.91 µM (active)
- Potency [2]: 2.15 µM (active)
